Results published in PubChem BioAssay (NCATS).
Inconclusive results are not listed. Calls of active or inactive are those of the source. Unless noted, calls follow the shape of the dose curve; as a rule, active = well fitted curve in the direction sought with a large enough effect; inconclusive = small, poorly fitted or top-dose-only effect, or another doubt; inactive = no such curve, though single readings can be large; an effect the other way counts as inactive or inconclusive.

Key:
[1] = Viability counterscreen for antagonist of constitutive androstane receptor (CAR) against the NCATS DSHEA and TCM libraries (AID 1794837);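 also: compound exposure lasted 24 h before viability reading; 0% is about no effect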
How it was run: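 Viability was measured by CellTiter-Fluor fluorescence (405/540 nm, 1 hr) in HepG2-CYP2B6-hCAR cells. Cells were co-treated 24 hr with 48 uM CITCO (final), antagonist mode, and test substances.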

[2] = Viability counterscreen for agonist of constitutive androstane receptor (CAR) against the NCATS DSHEA and TCM libraries (AID 1794838); also: 0% is about no effect
How it was run: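 Cell viability, from CellTiter-Fluor fluorescence (405/540 nm), was scored after a 24 h, 37C exposure of HepG2 cells carrying CYP2B6 reporter and hCAR to test substances in presence of 0.75 uM PK11195.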

[3] = molecular target: Nuclear receptor subfamily 1 group I member 3 (Homo sapiens) (UniProt Q14994); assay: Primary qHTS for agonist of constitutive androstane receptor (CAR) against the NCATS DSHEA and TCM libraries (AID 1794839);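 also: HepG2 cells expressing human CAR with a CYP2B6 reporter plus PK11195 antagonist; luciferase reporter luminescence read with ONE-Glo; 0% is about no effect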
Nuclear receptor subfamily 1 group I member 3 (Homo sapiens), sequence (Q14994 whole entry, looked up): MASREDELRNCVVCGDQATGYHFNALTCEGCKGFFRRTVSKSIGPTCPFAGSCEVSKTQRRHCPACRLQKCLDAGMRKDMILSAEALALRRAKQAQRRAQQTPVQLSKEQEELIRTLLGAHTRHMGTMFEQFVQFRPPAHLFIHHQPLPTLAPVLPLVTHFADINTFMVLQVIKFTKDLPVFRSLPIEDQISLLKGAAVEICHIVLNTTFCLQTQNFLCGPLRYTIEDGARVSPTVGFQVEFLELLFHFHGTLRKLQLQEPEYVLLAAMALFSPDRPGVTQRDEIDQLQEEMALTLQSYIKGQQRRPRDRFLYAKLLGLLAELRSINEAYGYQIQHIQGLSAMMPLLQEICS
How it was run: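 Agonist mode in presence of hCAR antagonist PK11195 (0.75 µM final): test substances, 24 h, 37 °C, on HepG2-CYP2B6-hCAR cells. Same-well readouts: fluorescence viability, then ONE-Glo luminescence; CITCO as reference agonist.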

[4] = HepG2 viability counterscreen (readout 2: ATP content) against the NCATS DSHEA and TCM libraries (AID 1794840);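 also: HepG2 cells exposed to substances for about 24 h; 0% is about no effect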
How it was run: (§1)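 Readout 1: cellular protease activity, GF-AFC substrate (25 uM final, 30 min, fluorescence 380/510 nm). Readout 2: ATP content by CellTiter-Glo luminescence after 30 min at RT. Both follow ~24 h exposure of HepG2 cells (1,000/well) to substances.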

[5] = HepG2 viability counterscreen (readout 1: protease activity) against the NCATS DSHEA and TCM libraries (AID 1794841);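 also: cells exposed to compounds for about 24 h before the protease read; 0% is about no effect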
How it was run: as §1

[6] = molecular target: Cytochrome P450 3A4 (Homo sapiens) (UniProt P08684); assay: qHTS for inhibitors of CYP3A4 against the NCATS DSHEA and TCM libraries (AID 1919971); also: potency is read from the fitted curve at half-maximal effect;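 as to activity change, negative = inhibition: % is scaled to controls: 0 for no effect and ±100 for the full control effect; inhibition lowers luminescence from luciferin made by CYP3A4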
Cytochrome P450 3A4 (Homo sapiens), sequence (P08684 whole entry, looked up, canonical isoform): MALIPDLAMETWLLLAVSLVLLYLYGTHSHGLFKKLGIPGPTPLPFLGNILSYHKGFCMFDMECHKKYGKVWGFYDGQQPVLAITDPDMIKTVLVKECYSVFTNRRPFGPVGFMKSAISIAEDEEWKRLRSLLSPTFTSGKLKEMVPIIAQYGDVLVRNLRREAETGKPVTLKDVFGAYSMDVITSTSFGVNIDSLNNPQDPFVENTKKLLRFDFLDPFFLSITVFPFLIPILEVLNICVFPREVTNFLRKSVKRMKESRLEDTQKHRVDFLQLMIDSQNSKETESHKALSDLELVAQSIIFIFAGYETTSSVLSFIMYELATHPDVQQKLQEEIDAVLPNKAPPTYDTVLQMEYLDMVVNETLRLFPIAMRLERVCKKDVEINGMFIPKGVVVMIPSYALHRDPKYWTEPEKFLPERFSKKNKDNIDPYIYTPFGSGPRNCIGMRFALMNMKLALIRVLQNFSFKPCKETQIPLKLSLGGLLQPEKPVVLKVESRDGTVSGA
How it was run: (§2)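 Read-out is luminescence after P450-Glo detection (30 min, RT). Before that: 15 min compound–enzyme preincubation, then 30-45 min reaction with 1x NADPH regeneration solution, substrate concentration isoform-specific.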

[7] = molecular target: Cytochrome P450 2D6 (Homo sapiens) (UniProt P10635); assay: qHTS for inhibitors of CYP2D6 against the NCATS DSHEA and TCM libraries (AID 1919972); also: % is scaled to controls: 0 for no effect and ±100 for the full control effect
Cytochrome P450 2D6 (Homo sapiens), sequence (P10635 whole entry, looked up): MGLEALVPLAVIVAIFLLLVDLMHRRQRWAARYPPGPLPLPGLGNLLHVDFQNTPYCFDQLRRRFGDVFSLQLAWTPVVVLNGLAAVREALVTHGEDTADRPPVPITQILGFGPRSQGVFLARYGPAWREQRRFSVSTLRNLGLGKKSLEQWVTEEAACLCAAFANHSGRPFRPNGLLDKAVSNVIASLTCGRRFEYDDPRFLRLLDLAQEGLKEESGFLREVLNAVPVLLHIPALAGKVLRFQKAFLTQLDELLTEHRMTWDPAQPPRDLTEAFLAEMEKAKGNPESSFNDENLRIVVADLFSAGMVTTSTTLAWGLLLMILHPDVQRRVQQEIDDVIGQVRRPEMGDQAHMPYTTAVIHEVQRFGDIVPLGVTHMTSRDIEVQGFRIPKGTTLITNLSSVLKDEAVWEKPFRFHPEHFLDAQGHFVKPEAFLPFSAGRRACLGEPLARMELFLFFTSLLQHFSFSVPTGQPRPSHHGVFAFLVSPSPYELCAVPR
How it was run: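 Luminescent P450-Glo read-out of CYP2D6 turnover of a luciferin substrate after NADPH-driven reaction of 30-45 min at room temperature. Compounds were first preincubated 15 min with enzyme at titrated concentrations; quinidine was the intraplate control.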

[8] = molecular target: Cytochrome P450 2C9 (Homo sapiens) (UniProt P11712); assay: qHTS for inhibitors of CYP2C9 against the NCATS DSHEA and TCM libraries (AID 1919973); also: potency is read from the fitted curve at half-maximal effect
Cytochrome P450 2C9 (Homo sapiens), sequence (P11712 whole entry, looked up): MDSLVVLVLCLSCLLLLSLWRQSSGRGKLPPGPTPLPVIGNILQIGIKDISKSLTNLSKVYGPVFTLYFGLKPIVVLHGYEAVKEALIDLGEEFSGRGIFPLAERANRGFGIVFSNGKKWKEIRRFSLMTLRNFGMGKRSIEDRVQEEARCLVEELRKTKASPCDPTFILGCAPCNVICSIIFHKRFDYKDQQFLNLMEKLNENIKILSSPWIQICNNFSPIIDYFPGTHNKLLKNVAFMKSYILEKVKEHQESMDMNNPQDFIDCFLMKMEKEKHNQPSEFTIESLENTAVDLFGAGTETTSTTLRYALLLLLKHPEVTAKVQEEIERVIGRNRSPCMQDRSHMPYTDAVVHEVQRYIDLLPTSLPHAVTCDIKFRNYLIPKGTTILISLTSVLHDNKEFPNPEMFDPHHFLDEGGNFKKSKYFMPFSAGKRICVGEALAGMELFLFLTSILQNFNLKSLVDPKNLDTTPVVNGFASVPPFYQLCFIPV
How it was run: as §2

[9] = molecular target: Cytochrome P450 2C19 (Homo sapiens) (UniProt P33261); assay: qHTS for inhibitors of CYP2C19 against the NCATS DSHEA and TCM libraries (AID 1919974);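 also: luminescence from luciferin released by CYP2C19 oxidation of a pro-luciferin substrate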; also: potency is read from the fitted curve at half-maximal effect
Cytochrome P450 2C19 (Homo sapiens), sequence (P33261 whole entry, looked up): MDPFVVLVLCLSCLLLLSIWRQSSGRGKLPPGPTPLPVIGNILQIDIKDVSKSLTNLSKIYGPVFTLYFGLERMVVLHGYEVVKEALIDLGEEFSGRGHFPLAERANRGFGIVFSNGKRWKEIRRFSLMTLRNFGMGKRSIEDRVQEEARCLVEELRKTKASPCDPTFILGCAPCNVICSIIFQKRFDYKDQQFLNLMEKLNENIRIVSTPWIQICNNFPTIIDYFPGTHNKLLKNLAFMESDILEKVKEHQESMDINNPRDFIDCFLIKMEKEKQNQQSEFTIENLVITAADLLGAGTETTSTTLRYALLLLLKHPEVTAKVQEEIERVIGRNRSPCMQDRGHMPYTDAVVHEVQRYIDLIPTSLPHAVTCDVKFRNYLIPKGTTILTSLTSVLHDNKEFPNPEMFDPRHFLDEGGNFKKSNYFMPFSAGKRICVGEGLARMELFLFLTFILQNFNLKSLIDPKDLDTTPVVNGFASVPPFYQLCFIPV
How it was run: as §2

[10] = KB-3-1 P-gp reporter qHTS against the NCATS DSHEA and TCM libraries (AID 1919975); also: 0% is about no effect
How it was run: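 Cell viability by CellTiter-Glo luminescence following ~72 h compound exposure (concentration-response). Uses parental, non-P-gp-overexpressing KB-3-1 line, 500 cells/well in DMEM/10% FBS, attached ~4 h before dosing.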

[11] = qHTS Counterscreen for compound interference against the NCATS DSHEA and TCM libraries (AID 1919978); settings: firefly luciferase detection reagent interference, luminescence;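 also: compounds preincubated with 1 µM D-luciferin or buffer before detection reagent; % of control where 0% means no effect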
How it was run: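 With 1 uM D-luciferin or phosphate buffer only, compounds at final 19.5 nM–39.8 uM were incubated for 15 min at room temperature. Luciferase detection reagent was then added, and luminescence was measured after a further 30 min at room temperature.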

[12] = Dual reporter qHTS for agonist of Pregnane X Receptor (hPXR) against the NCATS DSHEA and TCM libraries: Fluorescence readout (AID 1920058); also: 0% is about no effect
How it was run: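 HepG2 hPXR-Luc, 2000 cells/well, 5 h attach; cpds ~24 h, 37 °C/5% CO2; CellTiter-Fluor 1 h; fluor. Ex/Em 405/540 nm = viability.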

[13] = molecular target: Nuclear receptor subfamily 1 group I member 2 (Homo sapiens) (UniProt O75469); assay: Dual reporter qHTS for agonist of Pregnane X Receptor (hPXR) against the NCATS DSHEA and TCM libraries: Luminescence readout (AID 1920059); also: potency is read from the fitted curve at half-maximal effect
Nuclear receptor subfamily 1 group I member 2 (Homo sapiens), sequence (O75469 whole entry, looked up): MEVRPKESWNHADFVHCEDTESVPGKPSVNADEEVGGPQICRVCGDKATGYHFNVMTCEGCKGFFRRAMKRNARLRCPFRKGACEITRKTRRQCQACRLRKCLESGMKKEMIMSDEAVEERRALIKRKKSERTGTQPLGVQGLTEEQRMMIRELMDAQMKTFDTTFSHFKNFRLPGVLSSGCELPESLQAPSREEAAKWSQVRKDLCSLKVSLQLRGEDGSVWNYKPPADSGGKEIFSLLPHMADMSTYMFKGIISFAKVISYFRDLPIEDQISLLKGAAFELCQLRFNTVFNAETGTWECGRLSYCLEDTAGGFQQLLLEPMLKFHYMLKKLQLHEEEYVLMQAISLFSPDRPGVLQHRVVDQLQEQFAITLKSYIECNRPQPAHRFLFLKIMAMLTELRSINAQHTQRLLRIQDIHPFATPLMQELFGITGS
How it was run: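 hPXR-LucHepG2 cells in phenol red-free DMEM with 5% charcoal-stripped FBS, 2000 cells/well, attached 5 h, then exposed 24 h at 37C to compounds; rifampicin as positive agonist control (2.8 nM–92 uM). Luciferase luminescence read.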

[14] = molecular target: Nuclear receptor subfamily 1 group I member 2 (Homo sapiens) (UniProt O75469); assay: Dual reporter qHTS for antagonist of Pregnane X Receptor (hPXR) against the NCATS DSHEA and TCM libraries: Luminescence Readout (AID 1920060);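 also: HepG2 cells carrying hPXR luciferase reporter stimulated with rifampicin at 2 µM; 0% is about no effect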
How it was run: (§3)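 Antagonist mode: rifampicin 2 uM final co-added with compounds to hPXR-LucHepG2 cells for 24 h at 37C. Viability by CellTiter-Fluor, Ex/Em 405/540 nm, 1 h; reporter by ONE-Glo luminescence.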

[15] = Dual reporter qHTS for antagonist of Pregnane X Receptor (hPXR) against the NCATS DSHEA and TCM libraries: Fluorescence Readout (AID 1920061); also: 0% is about no effect
How it was run: as §3

[16] = molecular target: Cytochrome P450 1A2 (Homo sapiens) (UniProt P05177); assay: qHTS for inhibitors of CYPIA2 against the NCATS DSHEA and TCM libraries (AID 1919976);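 also: light from luciferin formed by CYP1A2 from a pro-luciferin substrate; % is scaled to controls: 0 for no effect and ±100 for the full control effect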
Cytochrome P450 1A2 (Homo sapiens), sequence (P05177 whole entry, looked up): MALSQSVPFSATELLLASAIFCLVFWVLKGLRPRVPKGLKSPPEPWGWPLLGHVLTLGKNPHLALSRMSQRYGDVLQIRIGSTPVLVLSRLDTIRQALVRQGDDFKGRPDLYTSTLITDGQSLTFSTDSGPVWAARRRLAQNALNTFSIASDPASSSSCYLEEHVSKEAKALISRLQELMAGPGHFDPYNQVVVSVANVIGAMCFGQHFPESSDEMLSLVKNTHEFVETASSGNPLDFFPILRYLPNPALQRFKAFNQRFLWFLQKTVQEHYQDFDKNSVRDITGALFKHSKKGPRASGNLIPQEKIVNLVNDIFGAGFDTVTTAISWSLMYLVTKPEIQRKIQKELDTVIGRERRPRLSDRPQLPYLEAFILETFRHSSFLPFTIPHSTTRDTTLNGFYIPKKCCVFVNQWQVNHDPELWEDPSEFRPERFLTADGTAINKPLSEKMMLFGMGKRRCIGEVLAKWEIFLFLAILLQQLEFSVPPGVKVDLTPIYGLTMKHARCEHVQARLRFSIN
How it was run: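 CYP1A2 + luciferin substrate, 100 mM KPO4-type buffer; cmpd 15 min RT; 1x NADPH regen, 30-45 min RT dark; detection reagent 30 min RT; luminescence. Minus-enzyme wells as background; furafylline intraplate control.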

[17] = NFAT Signaling Pathway (AID 444; active = well fitted curve in either direction with a large enough effect, not every such curve was filed as active;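 also: carbachol stimulus at about its EC50 of 1 µM final; % is scaled to controls: 0 for no effect and ±100 for the full control effect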); settings: Jurkat NFAT-bla M1, carbachol, beta-lactamase ratio, 5 h; at 7.69 µM (top of the series) unless noted
How it was run: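 Jurkat cells carrying an NFAT-driven β-lactamase reporter and co-transfected muscarinic M1 receptor were treated with compound plus carbachol (1 uM final, an EC50 level) for 5 h at 37 °C. CCF4 loading followed for 1 h at RT; 460/530 nm ratio gave %activity.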

[18] = molecular target: Glucocorticoid receptor (Homo sapiens) (UniProt P04150); assay: GR-GFP Redistribution (AID 450;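 active = compounds whose dose series gives a full or clear partial fitted curve of increased nuclear translocation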; also: potency is read from the fitted curve at half-maximal effect); settings: U2OS GR-GFP nuclear translocation, laser cytometry, 2 h
Glucocorticoid receptor (Homo sapiens), sequence (P04150 whole entry, looked up): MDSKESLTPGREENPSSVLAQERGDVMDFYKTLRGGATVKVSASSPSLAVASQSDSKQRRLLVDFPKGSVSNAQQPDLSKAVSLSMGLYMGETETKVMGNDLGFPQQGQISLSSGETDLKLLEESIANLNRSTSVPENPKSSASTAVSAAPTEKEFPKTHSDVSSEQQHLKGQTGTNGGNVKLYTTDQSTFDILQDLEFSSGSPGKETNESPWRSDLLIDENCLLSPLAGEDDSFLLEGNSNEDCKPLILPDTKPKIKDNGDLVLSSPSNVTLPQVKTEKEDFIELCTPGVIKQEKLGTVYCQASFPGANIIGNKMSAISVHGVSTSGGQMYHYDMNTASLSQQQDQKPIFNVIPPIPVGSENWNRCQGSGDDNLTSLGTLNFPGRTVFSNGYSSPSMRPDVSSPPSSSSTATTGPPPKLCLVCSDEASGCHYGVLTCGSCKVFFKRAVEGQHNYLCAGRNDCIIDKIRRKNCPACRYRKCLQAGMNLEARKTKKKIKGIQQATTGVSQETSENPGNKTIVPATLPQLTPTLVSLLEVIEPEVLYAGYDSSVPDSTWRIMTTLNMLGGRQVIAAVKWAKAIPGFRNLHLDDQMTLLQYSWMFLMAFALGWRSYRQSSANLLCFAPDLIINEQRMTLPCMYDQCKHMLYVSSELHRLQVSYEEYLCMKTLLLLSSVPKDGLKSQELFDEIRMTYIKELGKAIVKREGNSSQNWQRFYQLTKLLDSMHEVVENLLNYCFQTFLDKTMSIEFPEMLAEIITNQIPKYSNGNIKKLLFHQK

[19] = molecular target: Mitogen-activated protein kinase 10 (Mus musculus) (UniProt Q61831); assay: JNK3 AlphaScreen Assay (AID 530; active = well fitted curve in either direction with a large enough effect, not every such curve was filed as active;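 also: kinase came from lysate of stimulated human HepG2 cells; signal reports phosphorylation of biotinylated GST-cJun 1-79 at Ser73 with 10 µM ATP; % is scaled to controls: 0 for no effect and ±100 for the full control effect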)
How it was run: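 Inhibitors reduce antibody binding to phosphorylated biotin-cJun, lowering AlphaScreen luminescence. Lysates from HepG2 cells pre-activated by IL-1beta plus TNF-alpha supplied JNK3; compounds were titrated.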

[20] = molecular target: Ubiquitin carboxyl-terminal hydrolase 1 (Homo sapiens) (UniProt O94782); assay: Inhibitors of USP1/UAF1: Pilot qHTS (AID 504865);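 also: rhodamine fluorescence freed from ubiquitin-rhodamine substrate followed over time; top concentration of the series differs between compounds; % is scaled to controls: 0 for no effect and ±100 for the full control effect; nearly all actives have a fitted effect of over 35% in size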
Ubiquitin carboxyl-terminal hydrolase 1 (Homo sapiens), sequence (O94782 whole entry, looked up): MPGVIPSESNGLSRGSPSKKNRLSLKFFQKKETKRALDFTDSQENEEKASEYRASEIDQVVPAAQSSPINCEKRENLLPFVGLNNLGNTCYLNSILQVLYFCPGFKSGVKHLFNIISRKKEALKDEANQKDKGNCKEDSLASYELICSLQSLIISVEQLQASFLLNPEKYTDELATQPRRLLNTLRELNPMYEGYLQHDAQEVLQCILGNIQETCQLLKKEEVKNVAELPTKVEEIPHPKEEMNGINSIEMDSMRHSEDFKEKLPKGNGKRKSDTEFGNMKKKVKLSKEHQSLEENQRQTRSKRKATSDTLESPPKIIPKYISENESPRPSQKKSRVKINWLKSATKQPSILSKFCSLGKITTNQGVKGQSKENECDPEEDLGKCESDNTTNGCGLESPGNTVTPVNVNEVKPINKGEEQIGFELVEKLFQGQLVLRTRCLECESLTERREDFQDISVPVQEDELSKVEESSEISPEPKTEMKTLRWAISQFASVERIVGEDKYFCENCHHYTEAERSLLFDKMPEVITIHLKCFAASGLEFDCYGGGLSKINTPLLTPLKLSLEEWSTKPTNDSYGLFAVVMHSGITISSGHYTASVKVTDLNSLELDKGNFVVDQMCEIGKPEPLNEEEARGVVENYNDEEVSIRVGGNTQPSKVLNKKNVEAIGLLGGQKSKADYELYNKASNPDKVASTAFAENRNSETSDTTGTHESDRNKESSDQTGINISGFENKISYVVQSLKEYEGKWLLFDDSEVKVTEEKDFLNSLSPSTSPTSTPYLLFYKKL
How it was run: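 Deubiquitinase activity followed as kinetic rhodamine fluorescence release from 150 nM Ub-Rho. 1 nM USP1/UAF1 with compound, after 15 min room-temperature preincubation, in HEPES pH 7.8 buffer containing TCEP, EDTA, BSA and Tween-20.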

CN(CC(=O)O)C(=N)N
inactive: outcome [1] | outcome [2] | Potency [3] | outcome [4] | outcome [5] | Potency [6] | Potency [7] | Potency [8] | Potency [9] | outcome [10] | max response [11] -1.47% | outcome [12] | Potency [13] | outcome [14] | outcome [15]

C[C@@H]1O[C@@H](OC[C@H]2OC(Oc3c(-c4ccc(O)c(O)c4)oc4cc(O)cc(O)c4c3=O)[C@H](O)[C@@H](O)[C@@H]2O)[C@H](O)[C@H](O)[C@H]1O (some centres not stated)
inactive: outcome [1] | outcome [2] | Potency [3] | outcome [4] | outcome [5] | Potency [7] | Potency [8] | Potency [9] | outcome [10] | Potency [16] | max response [11] -2.59% | outcome [12] | Potency [13] | outcome [14]

COc1ccccc1CNc1nc(-c2ccoc2)nc2ccccc12
inactive: activity change, negative = inhibition [17] -19.8% | Potency [18] > 46 µM | Potency [19] | Potency [20]

Cc1ccc(C(C)C)cc1
inactive: outcome [1] | outcome [2] | Potency [3] | outcome [4] | outcome [5] | Potency [7] | Potency [8] | Potency [9] | outcome [10] | Potency [16] | max response [11] -0.622% | outcome [12] | Potency [13] | outcome [14] | outcome [15]

C=C/C(C)=C/C/C=C(\C)CCC=C(C)C
inactive: outcome [1] | outcome [2] | Potency [3] | outcome [4] | outcome [5] | Potency [7] | outcome [10] | max response [11] 2.78% | outcome [12] | outcome [14] | outcome [15]
active: Potency [6] 28.2 µM | Potency [8] 35.5 µM | Potency [9] 31.6 µM

O=C(OC[C@H]1O[C@@H](OC(=O)c2cc(O)c(O)c(O)c2)[C@H](OC(=O)c2cc(O)c(O)c(O)c2)[C@@H](OC(=O)c2cc(O)c(O)c(O)c2)[C@@H]1O)c1cc(O)c(O)c(O)c1
inactive: outcome [1] | outcome [2] | Potency [3] | outcome [4] | outcome [5] | outcome [10] | max response [11] -2.07% | outcome [12] | Potency [13] | outcome [15]
active: Potency [6] 12.6 µM | Potency [8] 3.16 µM | Potency [9] 3.98 µM

COc1ccccc1-c1nc(NC2CC2)c2ccccc2n1
inactive: activity change, negative = inhibition [17] -13.9% | Potency [18] > 46 µM | Potency [19] | Potency [20]

CC(C)=CCCC(C)=CCCC(C)=CCCC=C(C)CCC=C(C)CCC=C(C)C
inactive: outcome [1] | outcome [2] | Potency [3] | outcome [4] | outcome [5] | Potency [7] | Potency [8] | Potency [9] | outcome [10] | Potency [16] | max response [11] -1.5% | outcome [12] | Potency [13] | outcome [14] | outcome [15]

COc1cccc(Nc2ncc3ncc(=O)n(Cc4ccc(F)cc4)c3n2)c1
inactive: activity change, negative = inhibition [17] -8.23% | Potency [18] > 9.22 µM | Potency [19] | Potency [20]

C=CC(C)(CCC=C(C)C)OC(C)=O (configuration not stated)
inactive: outcome [1] | outcome [2] | Potency [3] | outcome [4] | outcome [5] | Potency [6] | Potency [7] | Potency [8] | Potency [9] | outcome [10] | max response [11] -0.984% | outcome [12] | Potency [13] | outcome [14] | outcome [15]

C=C1C[C@]23CC[C@H]4[C@@](C)(CCC[C@@]4(C)C(=O)O)[C@@H]2CC[C@@]1(O[C@@H]1O[C@H](CO)[C@@H](O)[C@H](O)[C@H]1O[C@@H]1O[C@H](CO)[C@@H](O)[C@H](O)[C@H]1O)C3
inactive: outcome [1] | outcome [2] | Potency [3] | outcome [4] | outcome [5] | Potency [7] | Potency [8] | Potency [9] | outcome [10] | Potency [16] | max response [11] -1.97% | outcome [12] | Potency [13] | outcome [14] | outcome [15]

C=C1CC[C@H](O)C/C1=C\C=C1/CCC[C@]2(C)[C@@H]([C@H](C)CC[C@H](C)C(C)C)CC[C@@H]12
active: Potency [6] 15.8 µM | Potency [8] 10 µM | Potency [9] 22.4 µM | Potency [13] 28.2 µM
inactive: outcome [1] | outcome [2] | Potency [3] | outcome [4] | outcome [5] | Potency [7] | outcome [10] | Potency [16] | max response [11] -0.676% | outcome [12] | outcome [14] | outcome [15]

COc1ccc2[nH]cc(CCNc3ncnc4ccc(-c5cccc(C#N)c5)cc34)c2c1
inactive: Potency [18] > 46 µM | Potency [19] | Potency [20]

Cc1ccccc1-c1nc(Nc2ccncc2)c2ccccc2n1
inactive: activity change, negative = inhibition [17] 6.78% | Potency [18] > 46 µM | Potency [19]

Cc1cnc(CNc2ncnc3ccc(-c4ccccc4C)cc23)cn1
inactive: activity change, negative = inhibition [17] -7.95% | Potency [18] > 46 µM | Potency [20]

CC[C@H](CC[C@@H](C)[C@H]1CCC2C3CCC4C[C@@H](O)CC[C@]4(C)C3CC[C@@]21C)C(C)C (some centres not stated)
inactive: outcome [1] | outcome [2] | Potency [3] | outcome [4] | outcome [5] | Potency [6] | Potency [7] | Potency [8] | Potency [9] | outcome [10] | max response [11] -1.23% | outcome [12] | Potency [13] | outcome [14] | outcome [15]

COc1ccc2[nH]cc(CCNc3ncncc3-c3ccccc3C)c2c1
inactive: activity change, negative = inhibition [17] 7.13% | Potency [18] > 46 µM | Potency [19] | Potency [20]

CC1(C)CC[C@]2(C(=O)O)CC[C@]3(C)C(=CCC4[C@@]5(C)CC[C@@H](O)C(C)(C)C5CC[C@]43C)C2C1 (some centres not stated)
inactive: outcome [1] | outcome [2] | Potency [3] | outcome [4] | outcome [5] | Potency [7] | Potency [8] | Potency [9] | outcome [10] | Potency [16] | max response [11] -3.58% | outcome [12] | Potency [13] | outcome [14] | outcome [15]
